Values joined by “and” are separate entries in the source; they are usually repeats but may differ in a detail not shown here. Equal values may be shown once. The panel holds about 79,000 compounds, 15% with a hit somewhere; the sample as a whole holds those more often. Rule as the data show it: active = growth inhibition above about 70%; inactive = the rest.
How the values were obtained:
[1] = NCI Yeast Anticancer Drug Screen. Data for the rad50 strain (AID 155);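 also: 0% = growth of vehicle-only cultures of the same strain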; conditions: S. cerevisiae rad50 strain growth inhibition, active compounds read high; at 50.0 µM unless noted
Outline: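 Inhibition values express reduced yeast growth in compound-treated cultures relative to vehicle-treated controls.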

[2] = NCI Yeast Anticancer Drug Screen. Data for the mec2-1 strain (AID 157); conditions: S. cerevisiae mec2-1 strain, active compounds read high; at 50.0 µM unless noted
Outline: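 mec2-1 yeast strain, carrying an alteration in DNA damage repair or cell cycle control, was exposed to compounds; growth inhibition was measured relative to vehicle-treated controls.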

[3] = NCI Yeast Anticancer Drug Screen. Data for the sgs1 mgt1 strain (AID 161);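 also: 0% = growth of cultures given vehicle only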; conditions: S. cerevisiae sgs1 mgt1 strain, active compounds read high; at 50.0 µM unless noted
Outline: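 Percent growth inhibition was derived by comparing compound-exposed mutant yeast with vehicle-exposed cultures. The strain carries alterations in DNA damage repair.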

[4] = NCI Yeast Anticancer Drug Screen. Data for the cln2 rad14 strain (AID 165);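 also: 0% = growth equal to vehicle treated cultures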; conditions: S. cerevisiae cln2 rad14 strain, active compounds read high; at 50.0 µM unless noted
Outline: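 Yeast carrying cln2 and rad14 alterations (cell cycle control and DNA damage repair) were exposed to compounds. Growth inhibition was measured against vehicle-treated controls.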

[5] = NCI Yeast Anticancer Drug Screen. Data for the bub3 strain (AID 167); conditions: S. cerevisiae bub3 mutant strain, active compounds read high; at 50.0 µM unless noted
Outline: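 Steps: expose the mutant yeast strain to compound; grow alongside vehicle-treated cultures; measure growth; express inhibition against the vehicle cultures.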

[6] = NCI Yeast Anticancer Drug Screen. Data for the mlh1 rad18 strain (AID 175); conditions: S. cerevisiae mlh1 rad18 strain growth inhibition, active compounds read high; at 50.0 µM unless noted
Outline: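 Growth inhibition of the yeast strain was measured after compound exposure and expressed relative to vehicle-treated controls. The strain carries defined defects in DNA damage repair.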

Measured: growth inhibition

OC(CCN1CC2CCC(CC2)C1)(Cc1ccccc1)c1cccs1 (stereo unspecified)
inactive: [1] 6.75% | [2] 2.7% | [3] 21.1% | [4] 11.2% | [5] 17.1% | [6] 32.5%

COc1ccc(OC)c(N)c1
inactive: [1] -4.3% | [2] -8.4% | [3] -7.55% | [4] 16.4% | [5] 3.6% | [6] -22.9%

COc1c(O)cc2c(c1O)C1OC(CO)C(O)C(O)C1OC2=O (stereo unspecified)
inactive: [1] -4.3% | [2] -15.4% | [3] -3.85% | [4] 19.1% | [5] -20.8% | [6] 0.5%

c1ccc(CNCCNCc2ccccc2)cc1
inactive: [1] 0.3% and 58.3% | [2] 4.75% and -16.4% | [3] 14.4% and 50.9% | [4] -56.7% and -11.3% | [5] -11.7% and 0.05% | [6] -5.35% and 46%

CCCCN1CC(=O)N2CCCC(c3ccccc3)N2C(=O)C1 (stereo unspecified)
inactive: [1] 7.55% | [2] -0.95% | [3] 17.6% | [4] 15.4% | [5] 10.5% | [6] -3.5%

Cc1cc(Cl)ccc1NC(=O)C(=O)Cc1ccc([N+](=O)[O-])c([N+](=O)[O-])c1CC(=O)C(=O)Nc1ccc(Cl)cc1C
inactive: [1] -10.6% | [2] -30.4% | [3] -13.6% | [4] -7.8% | [5] 18.6% | [6] 7%

CC1CC(=O)CC(C)(C)N1 (stereo unspecified)
inactive: [1] -9.4% | [2] -9% | [3] 3.2% | [4] -2.4% | [5] 5.85% | [6] -7.25%

COc1ccccc1N=Nc1c(O)n(-c2ccccc2OC)c(=S)n(-c2ccccc2)c1=O
inactive: [1] 40.8% | [2] -3.45% | [3] 31.9% | [4] -13.4% | [5] -2.5% | [6] 16.9%

CCc1n[nH]c(=O)n1NC(=O)c1ccccc1C(=O)O
inactive: [1] 15.8% | [2] 11.8% | [3] 15.2% | [4] 20.6% | [5] 25.9% | [6] 16.2%

O=C(CNc1nncs1)NO
inactive: [1] 15.1% | [2] -8.95% | [3] 0.3% | [4] 1.05% | [5] -1.35% | [6] -1.7%

CN(C)c1ccc(/[N+]([O-])=N/N2C(=O)c3ccccc3C2=O)cc1
inactive: [1] -25.1% | [2] -24.4% | [3] -20.9% | [4] -52% | [5] -22.9% | [6] -25.5%

CC1CCCN2C(=O)CN(c3ccccc3)CC(=O)N12 (stereo unspecified)
inactive: [1] 13.6% | [2] 2.45% | [3] -4.7% | [4] 14.9% | [5] 5.35% | [6] 1.95%

COc1cc2c(cc1OC)[C@H](c1cc(OC)c3c(c1)OCO3)[C@H]1C(=O)OCC1C2 (stereo partly specified)
inactive: [1] 11.4% | [2] -0.1% | [3] 0.2% | [4] 4.85% | [5] 30.6% | [6] 15.4%

O=C(Nc1ccccc1Cl)c1cc2cc(N=Nc3ccc(Br)cc3)ccc2oc1=O
inactive: [1] 0.55% | [2] 9.75% | [3] -3.8% | [4] 9.6% | [5] -7.05% | [6] -3.5%

COC(=O)c1ccc(COC(=O)N2C=CCC2C(=O)O)cc1 (stereo unspecified)
inactive: [1] 20.2% | [2] -19.6% | [3] 13.4% | [4] 11.7% | [5] 4% | [6] 1.15%

O=C1C2(c3ccccc3)CCC1(c1ccccc1)C(c1ccccc1)=C2c1ccccc1
inactive: [1] 40.1% | [2] 26.9% | [3] 7.25% | [4] 23.9% | [5] 3.05% | [6] 37.5%

CCCCCCCCCCCCCCCCCCCCCCCCCCBr
inactive: [1] 0.85% | [2] 0.8% | [3] 9.7% | [4] -9.95% | [5] 10.4% | [6] 11.7%

CC1C(c2ccccc2)OCCN1C(N)=S (stereo unspecified)
inactive: [1] 21.9% | [2] 1% | [3] 52.4% | [4] 17.9% | [5] 24.1% | [6] 23.3%

CCOC(=O)CNC(=O)SCc1ccccc1
inactive: [1] -12.4% | [2] -6.2% | [3] -5.95% | [4] -8.1% | [5] -11.3% | [6] 1.45%

COc1ccccc1CN1CCCN(Cc2ccccc2OC)C1c1cccc(F)c1
inactive: [1] 0.75% | [2] 9.9% | [3] 0.65% | [4] 16.4% | [5] 6.65% | [6] 17.8%

COc1ccc2oc(=N)c(C(=O)Nc3ccccc3)cc2c1
inactive: [1] 24.2% | [2] 20.1% | [3] -10.5% | [4] 4.9% | [5] -4.85% | [6] -38.4%

CCN(C(=O)c1ccc(C(=O)N(CC)c2cccc(C)c2)cc1)c1cccc(C)c1
inactive: [1] -24.4% | [2] -3.55% | [3] -9.85% | [4] 8.05% | [5] 6.15% | [6] -1.7%

CCOC(=C\C(=O)NC)/C=C/c1ccc([N+](=O)[O-])cc1
inactive: [1] -5.75% | [2] 0.65% | [3] -6.1% | [4] -18.4% | [5] 5.85% | [6] -3.45%

CCC(=O)COc1ccc(NC(NC(=O)C(C(F)(F)F)C(F)(F)F)(C(F)(F)F)C(F)(F)F)cc1
inactive: [1] 16.2% | [2] -24.8% | [3] 6.5% | [4] 29.2% | [5] -3.3% | [6] -16%

COCc1ccc2c(c1)C(O)NC(=O)O2 (stereo unspecified)
inactive: [1] 4.75% | [2] -4.05% | [3] 13.3% | [4] -28.2% | [5] -8.55% | [6] 16.1%

COc1ccc(C(=O)CC(c2ccccc2)C(C#N)c2ccccc2)cc1 (stereo unspecified)
inactive: [1] 1.8% and -5.7% | [2] 5.6% and -8.55% | [3] -6.2% and 26.1% | [4] -107% and -72.5% | [5] 8.95% and -5.05% | [6] -7% and 8.5%

COC(=O)C(Cc1ccc(N(C)C)cc1)(NC(=O)c1ccccc1)P(=O)(OC)OC (stereo unspecified)
inactive: [1] -17.8% | [2] 10.8% | [3] -28.2% | [4] 1.9% | [5] 4.4% | [6] -5.4%

O=C(/C(=C/c1ccccc1)c1ccccc1)N1c2ccccc2CC1c1c[nH]c2ccccc12 (stereo unspecified)
inactive: [1] 17.4% | [2] 15.2% | [3] -10.9% | [4] 19.1% | [5] 3.3% | [6] 23.8%

CCOC(=O)C(Cc1ccccc1)NC(=O)c1ccc(N=NN(C)C)cc1 (stereo unspecified)
inactive: [1] -19.8% | [2] -31.7% | [3] -37.2% | [4] -8.15% | [5] 6.65% | [6] -29.6%

O=c1cc(Cl)c(=O)n(-c2ccccc2)[nH]1
inactive: [1] 3.5% | [2] -4.75% | [3] -3.25% | [4] -14.6% | [5] 0.9% | [6] 2.7%

O=C(NCCO)c1c(O)c2ccccc2[nH]c1=O
inactive: [1] 2.8% | [2] 0.2% | [3] -6.05% | [4] 12.9% | [5] 6.55% | [6] 2.9%

COc1cc(C2c3cc4c(cc3OC3(O)CCCC23)OCO4)cc(OC)c1OC (stereo unspecified)
inactive: [1] -0.85% | [2] 3.55% | [3] 2.45% | [4] -25.1% | [5] 3.15% | [6] -2.25%

CCN(CC)CCOC(=O)Cc1cccc2c(=O)cc(-c3ccccc3)oc12
inactive: [1] -1.65% | [2] -11.7% | [3] -3.65% | [4] -3.9% | [5] 14.8% | [6] -53%

CC1=NN(c2ccc(S(=O)(=O)O)cc2)C(=O)C1N=Nc1ccc(-c2ccc(N=Nc3ccc(O)c(C(=O)O)c3)c(C)c2)cc1C (stereo unspecified)
inactive: [1] 17.6% | [2] 20.9% | [3] 17.3% | [4] 17.1% | [5] 23.4% | [6] 30.7%

O=c1n(-c2ccccc2)c(=O)n(-c2ccccc2)c(=O)n1-c1ccccc1
inactive: [1] -2.2% | [2] -13.2% | [3] -17.1% | [4] 5% | [5] 7.45% | [6] -14.7%

COC(=O)C1(C)CCCC2(C)C1CCC1(O)C(O)C(C(C)C)=CCC21 (stereo unspecified)
inactive: [1] 4.3% | [2] -2.35% | [3] 2.55% | [4] -2.25% | [5] -1.95% | [6] 20.2%

CCCCCCCCCOCC(=O)O
inactive: [1] 34.4% | [2] 5.55% | [3] 7.5% | [4] 3.15% | [5] 2.3% | [6] 6.4%

O=Cc1cccc2ccc3cccc(C(=O)Cl)c3c12
inactive: [1] 20.4% | [2] 46.9% | [3] 37.8% | [4] 18% | [5] 62.5% | [6] 32.5%

COc1cccc(C(=O)c2ccncc2C)c1OC
inactive: [1] -14.6% | [2] -4.45% | [3] 9.95% | [4] -7.95% | [5] 28% | [6] -8.1%

CC(C)C(C=O)C(O)(C(F)(F)F)C(F)(F)F (stereo unspecified)
inactive: [1] 2.3% | [2] -2.8% | [3] -30.6% | [4] 13.3% | [5] 22.3% | [6] 0.5%

OCCCNCc1ccccn1
inactive: [1] 7.25% | [2] -13.7% | [3] -20.4% | [4] 22.2% | [5] -12.2% | [6] -16.6%
